IP6K1 inh – Primary qHTS assay for small molecule inhibitors of Inositol hexaphosphate kinase 1 (IP6K1) | 140,000 tested, 0.81% active | IP6K1 kinase, ADP-Glo luminescence, 2 h; active compounds read low | AID 1645851, 2021 | Inositol hexakisphosphate kinase 1 (Homo sapiens), Q92551 | activity change, % (series mostly up to about 58 µM); in the data active = activity change below about -25%; note: % is set by controls: 0 for no effect and ±100 for the full control effect
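ADP-Glo luminescence measures ADP made by human IP6K1 during a 2 h RT reaction with ATP/IP6 (mix at 1.3 mM/130 uM); top library doses 57.5 and 19.1 uM final.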
KDM5B inhibitor – Primary screen for KDM5B Histone Demethylases FDH-coupled qHTS; Lysine-specific demethylase 5B (Homo sapiens), Q9UGL1; Potency, µM (highest dose often 57.7 µM), most hits filed as inhibitors; AID 1347165, 2019; 220,000 tested, 2.6% active; KDM5B demethylase, FDH-coupled NADH fluorescence (FDH is formaldehyde dehydrogenase); note: potency is the fitted concentration of half-maximal effect; 0% is about no effect; nearly all actives have a fitted effect of over 70% in size
Target sequence (Q9UGL1 whole entry, looked up): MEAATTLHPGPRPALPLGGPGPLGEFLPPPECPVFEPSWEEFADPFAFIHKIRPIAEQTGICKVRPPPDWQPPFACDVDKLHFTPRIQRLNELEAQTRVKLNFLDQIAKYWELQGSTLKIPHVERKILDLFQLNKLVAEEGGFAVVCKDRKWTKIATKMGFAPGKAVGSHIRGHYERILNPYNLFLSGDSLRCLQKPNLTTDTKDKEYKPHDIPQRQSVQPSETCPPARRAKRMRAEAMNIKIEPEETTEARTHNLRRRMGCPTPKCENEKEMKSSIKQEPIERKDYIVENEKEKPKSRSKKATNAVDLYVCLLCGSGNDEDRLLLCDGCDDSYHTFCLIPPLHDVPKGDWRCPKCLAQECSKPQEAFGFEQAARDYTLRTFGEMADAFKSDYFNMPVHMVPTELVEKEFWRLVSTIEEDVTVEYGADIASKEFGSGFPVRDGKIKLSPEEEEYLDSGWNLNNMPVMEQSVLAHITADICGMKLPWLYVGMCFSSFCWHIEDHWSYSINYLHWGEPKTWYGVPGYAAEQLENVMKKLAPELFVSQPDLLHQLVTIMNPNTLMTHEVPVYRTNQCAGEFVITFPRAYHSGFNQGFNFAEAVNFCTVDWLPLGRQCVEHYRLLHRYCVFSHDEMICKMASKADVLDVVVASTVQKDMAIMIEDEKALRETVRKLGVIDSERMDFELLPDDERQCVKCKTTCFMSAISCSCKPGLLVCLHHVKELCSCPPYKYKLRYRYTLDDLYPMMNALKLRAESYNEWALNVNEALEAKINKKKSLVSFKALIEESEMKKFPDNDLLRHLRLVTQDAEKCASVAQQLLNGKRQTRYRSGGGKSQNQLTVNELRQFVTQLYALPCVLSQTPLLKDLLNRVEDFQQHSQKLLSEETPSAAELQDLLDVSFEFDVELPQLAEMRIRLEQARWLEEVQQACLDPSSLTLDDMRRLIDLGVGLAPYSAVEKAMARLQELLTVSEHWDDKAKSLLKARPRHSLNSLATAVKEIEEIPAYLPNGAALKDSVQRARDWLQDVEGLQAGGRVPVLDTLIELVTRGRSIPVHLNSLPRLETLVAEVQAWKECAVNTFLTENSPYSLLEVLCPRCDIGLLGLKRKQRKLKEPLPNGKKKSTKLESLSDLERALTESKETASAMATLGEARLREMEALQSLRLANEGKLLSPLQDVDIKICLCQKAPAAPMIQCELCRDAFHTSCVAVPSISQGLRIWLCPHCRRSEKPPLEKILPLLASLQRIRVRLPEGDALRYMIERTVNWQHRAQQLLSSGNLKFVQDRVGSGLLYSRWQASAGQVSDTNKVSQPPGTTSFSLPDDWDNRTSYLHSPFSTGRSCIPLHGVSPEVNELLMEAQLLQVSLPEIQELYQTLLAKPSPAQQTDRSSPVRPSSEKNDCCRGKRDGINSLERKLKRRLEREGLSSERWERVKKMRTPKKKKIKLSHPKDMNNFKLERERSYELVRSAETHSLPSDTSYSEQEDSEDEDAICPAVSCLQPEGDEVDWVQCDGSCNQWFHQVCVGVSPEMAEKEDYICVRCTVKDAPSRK
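Here, H3K4me3 peptide (12.5 µM in substrate mix) is demethylated by KDM5BΔAP, 200 nM final, after 10 min compound exposure. Formaldehyde product is coupled through FDH (0.25 U/mL in mix) to NADH fluorescence; 30-min ΔRFU feeds dose-response curves.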
HEK293 viab – GF-AFC viability counterscreen for inhibitors of alpha-synuclein gene (SNCA) expression | HEK-293-SNCA-luc viability, GF-AFC fluorescence, 24 h | Potency, µM (top dose mostly 57.1 µM), for the others: at the top dose activity change, negative = cytotoxicity, hits mostly cytotoxic | 150,000 tested, 0.12% active;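 note: potency is the fitted concentration of half-maximal effect; 0% = DMSO-treated cells and -100% = medium-only wells without cells; nearly all actives have a fitted effect of over 30% in size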
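Cytotoxicity counterscreen: after 24 h compound treatment of genome-edited SNCA-luciferase HEK-293 cells, live-cell protease substrate GF-AFC read by fluorescence after 30 min; activity scaled between DMSO (0%) and medium-only (-100%), curves Hill-fitted.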
SNCA expr inhib – Primary qHTS assay for inhibitors of alpha-synuclein gene (SNCA) expression; HEK-293 SNCA-luciferase knock-in, luminescence, 24 h; Potency, µM (titrated, usually from 57.2 µM), for the others: at the top dose activity change, negative = inhibition, most hits filed as inhibitors; 140,000 tested, 0.17% active;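 note: potency is the fitted concentration of half-maximal effect; plate controls were DMSO cells for no effect and cell-free wells for full effect; nearly all actives have a fitted effect of over 45% in size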
* = called active by the depositor; i = inactive; ? = inconclusive; . = not tested or not shown; [ ] = remark or other dose. The list is not random: actives were taken first. Their share in the collection is about 2.8%. Unless noted, calls come from the whole dose curve; as a rule, active = well fitted curve in the direction sought with a large enough effect; inconclusive = small, poorly fitted or top-dose-only effect, or another doubt; inactive = no such curve, though single readings can be large; an effect the other way counts as inactive or inconclusive.

SMILES	IP6K1 inh	KDM5B inhibitor	HEK293 viab	SNCA expr inhib
O=C(Nc1cn[nH]c1-c1nc2ccc(CN3CCOCC3)cc2[nH]1)NC1CC1	-2	.	?	24µM*
CC(C)(O)CCc1ccc(C(=O)NCCSc2ccccn2)cc1	12	i	-7%	26%
CN(c1cc(=O)c2ccnc(-c3ccc(F)c(Cl)c3)c2o1)C1CCOCC1	-1	35µM*	-1%[87.6 µM]	-12%[87.6 µM]
Cn1ccc2c(C(=O)NCCc3cnc[nH]3)nc(-c3ccccc3)cc21	7	i	-23%[87.6 µM]	44%[87.6 µM]
CCn1nccc1C(=O)N1CCC(Cc2ccc(C(=O)NCCOC)cc2)CC1	-5	i	0%	10%
O=C(NCc1nnc2c(-c3nc(C4CC4)no3)cccn12)c1ccccc1Cl	26	?	-5%	-2%
COc1ccc(-c2nc(-c3c(C)noc3C)cc3c2cc(C)n3CCN(C)C)cn1	-11	40µM*	-16%[87.6 µM]	44%[87.6 µM]
CN(Cc1ccc(N2CCCCC2)cc1)C(=O)CCC[C@H]1NC[C@@H]2C[C@H]1CN(Cc1ccccc1)C2	-2	?	22µM*	?
COCc1nnc2n1CCC(NC(=O)c1n[nH]c3ccccc13)CC2 (stereo not drawn)	-9	28µM*	1%	3%
COc1ncc(-c2cccc(COc3ccc4c(cnn4CC[S+](C)(=O)[O-])c3)c2)cn1	9	35µM*	-10%[87.6 µM]	38%[87.6 µM]
O=C(NC1CCCC1)c1ccc2c(c1)n(Cc1cccc(F)c1)c(=O)c1ccnn12	-9	?	-17%	4%
O=C(CCc1ccccc1)N1CCCN(c2cc(-c3ccc(Cl)cc3)[nH]n2)CC1	3	?	-7%	3%
O=C(CCc1cn2ccccc2n1)N[C@H]1[C@@H]2CCO[C@@H]2[C@@H]1C1CCCC1	3	28µM*	10%	2%
COc1ccc(CN[C@H]2[C@H](O)[C@H](O)C[C@@H]2c2ccc(N3CCOCC3)nc2)cn1	-4	32µM*	-13%[87.6 µM]	2%[87.6 µM]
Cc1ccc(S(=O)(=O)Nc2nc3ccc(C)cc3nc2Nc2ccc3c(c2)OCO3)cc1	.	i	.	.
O=C(c1ccc(Cl)cc1)N1CCC(N2CCCC2)CC1	-18	i	15%	0%[87.6 µM]
O=S(=O)(c1cccs1)N1CCCC2(C1)Nc1cccnc1NC2=NC1CCCC1 (stereo not drawn)	14	11µM*	-21%	-7%
COc1ccc(CNC(=O)CN(c2cccc(Cl)c2Cl)S(=O)(=O)c2ccccc2)cc1	.	i	.	.
O=C1COc2ccc(Nc3cccc(F)c3)nc2CN1CCOc1ccccc1	-13	?	-10%[87.6 µM]	-26%[87.6 µM]
CN1CCN(c2cc(=O)c3ccnc(-c4ccc([S+](C)(=O)[O-])cc4)c3o2)CC1	-9	32µM*	4%[87.6 µM]	0%[87.6 µM]
CCCCn1c(=O)n(CC(=O)Nc2cccc(F)c2)c(=O)c2c1ncn2Cc1ccco1	.	i	.	.
COc1cccc(-c2ccc(C(=O)NCCNC(=O)c3cccc(Cl)c3)cc2)c1	21	.	.	.
Cc1ccc(C)c(C(=O)NCCn2ccn3nc(-c4cc(C)ccc4C)cc3c2=O)c1	0	32µM*	-16%	?
O=C(C1CCN(c2nc3ncccc3o2)CC1)N1CCOCC1	18	.	5%[87.6 µM]	12%[87.6 µM]
COc1cc(/C=C/C(=O)OC2CCC(C(C)(C)C)CC2)cc(OC)c1OC (stereo not drawn)	.	i	.	.
SMILES	IP6K1 inh	KDM5B inhibitor	HEK293 viab	SNCA expr inhib
Cc1cc2ccccc2n1CC(=O)N(Cc1ccccc1)C1CC1	.	i	.	.
Cc1nn2c(c1-c1cccnc1N1CCOCC1)N(Cc1ccc3c(c1)CCO3)CCC2	9	25µM*	-2%[87.6 µM]	3%[87.6 µM]
Cc1cc(C)c(CNC(=O)c2cc(-c3ccc(CN4CCOCC4)cc3)cc3c2cnn3C2CCCC2)c(=O)[nH]1	-12	.	-28%	-15%
COc1ccc(-c2nc(CSCC(=O)N3CCN(c4cc(Cl)ccc4C)CC3)c(C)o2)cc1	6	?	?	?
Cn1ccnc1CN1C[C@@H]2C[C@H]1C(=O)N(CC1CC1)c1ccccc1O2	17	i	-3%[87.6 µM]	?
CCCCOc1ccc(NC(=O)Cc2ccccc2)c2cccnc12	.	i	.	.
COCCCNc1ncccc1-c1cc(-c2ccccc2)nc2c(C)noc12	-13	40µM*	15%[87.6 µM]	-11%[87.6 µM]
COc1cc(-c2ccc(C(F)(F)F)cn2)cc2c1OCCNC2	5	25µM*	6%	21%
Cc1cccc(NC(=O)CN2C(=O)C(c3ccc(F)cc3)=NC23CCCCCC3)c1C	12	?	?	?
CC(=O)N[C@@H]1CN(Cc2cc(=O)n3[nH]cnc3n2)C[C@H]1c1ccc(C)o1	21	22µM*	2%	0%
CCCCn1c(CCC(=O)N(C)Cc2cc(C)ccc2OC)nc2c1c(=O)[nH]c(=O)n2CCCC	.	i	.	.
O=C(Nc1ccc(C23CC4CC(CC(C4)C2)C3)cc1)c1cccc(Cl)c1	.	i	.	.
Cc1noc(C)c1-c1cc2cc(CO)oc2c(N2CCS(=O)(=O)CC2)n1	10	35µM*	-4%[87.6 µM]	24%[87.6 µM]
CCc1ccc(N2CC(c3noc(-c4ccc5c(c4)OCO5)n3)CC2=O)cc1 (stereo not drawn)	6	32µM*	9%	2%
COc1cncc(-c2nc(-c3c(C)noc3C)cc3c2cc(C)n3CCN(C)C)c1	-18	40µM*	-27%[87.6 µM]	25%[87.6 µM]
O=C(c1ccc(-c2ncc3cnc(C4=CCOCC4)cn23)cc1)N1CCc2ccccc2C1	-3	28µM*	-27%[87.6 µM]	8%[87.6 µM]
Cc1ccccc1Cc1noc(-c2nc(-c3ccc4c(c3)OCO4)no2)n1	2	28µM*	12%	?
COc1ccc(OC)c(NC(=O)Cn2c(-c3ccc(Cl)cc3)nc(C)c(CCO)c2=O)c1	-4	25µM*	-3%	28%
NC(=O)C1=C(Nc2ccc(F)cc2F)c2ccccc2S1(=O)=O	.	i	.	.
Cc1cc(Cn2cc3c4c(cccc42)[C@H](CC(C)C)N[C@H](C(=O)NCc2ccc(C)o2)C3)no1	1	i	-4%	-6%
COc1cccc(CNC(=O)N[C@@H]2CN(Cc3ccncc3)C[C@H]2CN(C)C)c1	25	?	0%	-4%
CC(C)NC(=O)C1(C)CN(Cc2ccccc2)Cc2ccc(N3CCOCC3)nc21 (stereo not drawn)	10	28µM*	-23%[87.6 µM]	1%[87.6 µM]
COc1ccccc1-c1cccc(CN2CCC(NC(=O)c3ccc(C(F)(F)F)cc3)CC2)c1	-2	.	-24%	3%
C/C1=C/CCC2=CC(OC2=O)C(C)(C)/C=C/C1=O (stereo not drawn)	4	.	7.5µM*	.
CC(=O)N[C@@H]1CN(S(=O)(=O)c2sccc2C)C[C@H]1c1ccc(C)o1	18	i	-3%	-1%
OCc1ccc(-c2cc(-c3ccncc3)c3cncn3c2)cc1	2	?	2%[87.6 µM]	-14%[87.6 µM]
COc1ccc(NC(=O)c2ccc3c(c2)NC(C)(COc2ccc4[nH]ccc4c2)CO3)cn1 (stereo not drawn)	-12	20µM*	-9%	-14%

Screening results from PubChem BioAssay.
